Measured values as given in PubChem BioAssay (Tox21).
“And” between values parts separate entries of the source, which are not always exact repeats. Equal values may be shown once. Results filed as inconclusive are left out. Where a structure was tested more than once in an assay, its records may differ in their call. The source made the active and inactive calls. Unless noted, calls follow the shape of the dose curve; as a rule, active = well fitted curve in the direction sought with a large enough effect in the repeat runs; inconclusive = weak or mixed curves; inactive = no such curve, though single readings can be large; an effect the other way counts as inactive or inconclusive.

Experiments:
[1] = qHTS assay to identify small molecule antagonists of the sonic hedgehog signaling (Shh) pathway (AID 1259369; calls by dose curve; also: nearly all actives have a fitted effect of over 45% in size; also: potency is read from the fitted curve at half-maximal effect)
Summary of the method: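 NIH/3T3-derived 3T3Gli1-Luc cells with stably integrated Gli1-Luc reporter were preincubated 4hr at 37 C, then given compounds in DMSO plus Shh conditioned medium and incubated 24hr. Firefly luciferase luminescence read after 30min reagent at room temperature.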

[2] = qHTS assay to identify small molecule agonists of the androgen receptor (AR) signaling pathway in the presence of an antagonist - cell viability counter screen (AID 1259379); also: nearly all actives have a fitted effect of over 25% in size; also: potency is read from the fitted curve at half-maximal effect
Summary of the method: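 MDA-kb2 human breast carcinoma cells (stable MMTV-luciferase, AR/GR responsive) were seeded 3,000 cells/well, pre-incubated 5 hr at 37C without CO2, then given 3.0uM nilutamide and compounds at 15 concentrations for 16 hr. Viability was read by CellTiter-Fluor fluorescence.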

[3] = qHTS assay to identify small molecule antagonists of the estrogen receptor beta (ER-beta) signaling pathway - cell viability counter screen (AID 1259382); also: nearly all actives have a fitted effect of over 55% in size; also: potency is read from the fitted curve at half-maximal effect
Summary of the method: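 ER-beta-UAS-bla HEK293T cells (2,000/well, 2% charcoal-stripped FBS) were pre-incubated 6 hr at 37C, then given compound plus 1nM final 17-beta-estradiol for 16 hr. Viability was read in the same wells by CellTiter-Glo luminescence after 30 min at room temperature.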

[4] = qHTS assay to identify small molecule agonists or antagonists of the thyroid stimulating hormone receptor (TSHR) signaling pathway - wild type cell line counter screen (AID 1259384; calls by dose curve)
Summary of the method: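 Wild-type Hek293 cells, 800/well, 18 h at 37C, then compound with Ro20-1724 for 30 min RT. cAMP by HTRF (cAMP-d2/anti-cAMP cryptate), 1 h RT, fluorescence read. 15 concentrations, triplicates.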

[5] = target: Thyrotropin receptor (Homo sapiens) (UniProt P16473); assay: qHTS assay to identify small molecule antagonists of the thyroid stimulating hormone receptor (TSHR) signaling pathway (AID 1259385; calls by dose curve; also: nearly all actives have a fitted effect of over 20% in size)
Summary of the method: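 TSHR-HEK293 cells (800/well) plated 18 h, then compounds with Ro20-1724 and TSH at 1.5 ng/mL final, 30 min at room temperature. cAMP quantified by HTRF (cAMP-d2/anti-cAMP-cryptate, 1 h); 15 concentrations in triplicate.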

[6] = qHTS assay to identify small molecule agonists of the estrogen receptor alpha (ER-alpha) signaling pathway in the presence of an antagonist - cell viability counter screen (AID 1259386);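 also: cells exposed to compounds for 22 h at 37 °C before the viability read; nearly all actives have a fitted effect of over 30% in size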; also: potency is read from the fitted curve at half-maximal effect
Summary of the method: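 VM7Luc4E2 cells (endogenous full-length ER-alpha, 4×ERE-luciferase) were held 5 days in phenol red-free medium with 10% charcoal-stripped FBS, plated, then given 10.0nM ICI-182,780 and compounds at 15 concentrations for 22hr at 37C; viability read by CellTiter-Fluor fluorescence.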

[7] = target: Progesterone receptor (Homo sapiens) (UniProt P06401); assay: qHTS assay to identify small molecule agonists of the progesterone receptor (PR) signaling pathway (AID 1346784; calls by dose curve; also: nearly all actives have a fitted effect of over 30% in size)
Summary of the method: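 Cells (PR-UAS-bla HEK 293T, GripTite) were plated in assay medium containing 2% charcoal-stripped FBS and incubated 6 hr. Test compounds in DMSO were added for 16 hr at 37C. FRET substrate was then loaded for 2 hr at room temperature before fluorescence reading.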

[8] = qHTS assay to identify small molecule agonists of the progesterone receptor (PR) signaling pathway - cell viability counter screen (AID 1346799; calls by dose curve; also: nearly all actives have a fitted effect of over 45% in size; also: potency is read from the fitted curve at half-maximal effect)
Summary of the method: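 Cells (PR-UAS-bla HEK293T) are plated at 3,000/well in 2% charcoal-stripped FBS medium, rested 6 hr, dosed and incubated 16 hr at 37C. CellTiter-Glo is then added and luminescence measured after 30 min at room temperature.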

[9] = qHTS assay to identify small molecule antagonists of the TGF-beta/Smad signaling pathway - cell viability counter screen (AID 1346824); also: nearly all actives have a fitted effect of over 50% in size
Summary of the method: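 SBE-bla HEK 293T cells, incubated overnight, then compound plus 0.25 ng/mL TGF-beta1 (stock added) for 5 hr at 37 C. Viability was read in the same wells by CellTiter-Glo luminescence after 30 min at room temperature.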

[10] = qHTS assay to identify small molecule agonists of the TGF-beta/Smad signaling pathway - cell viability counter screen (AID 1346829); also: nearly all actives have a fitted effect of over 45% in size; also: potency is read from the fitted curve at half-maximal effect
Summary of the method: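 Here the cytotoxicity of library compounds is measured in SBE-bla HEK 293T cells treated for 5 hr, using CellTiter-Glo added to wells already read for the beta-lactamase reporter.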

[11] = target: Thyrotropin-releasing hormone receptor (Homo sapiens) (UniProt P34981); assay: qHTS assay to identify small molecule antagonists of the thyrotropin-releasing hormone receptor (TRHR) signaling pathway (AID 1346877; active = well fitted inhibition curve with a large enough effect in the repeat runs, not every such curve was filed as active; also: series mostly up to about 51 µM)
Summary of the method: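 TRHR-expressing HEK293 cells were seeded, cultured 18 h at 37 °C, then loaded with calcium dye for 2 h. Compounds were pre-incubated 5 min at room temperature before 1 nM TRH (final) was added, and kinetic fluorescence was recorded for 3 min.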

[12] = target: Thyrotropin-releasing hormone receptor (Homo sapiens) (UniProt P34981); assay: qHTS assay to identify small molecule agonists of the thyrotropin-releasing hormone receptor (TRHR) signaling pathway (AID 1346891; calls by dose curve; also: series mostly up to about 58 µM)
Summary of the method: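 Cells: TRHR-Hek293, seeded and incubated 18 h. Dye loading: 2 h at 37 °C. Compound added from DMSO stock by pin tool. Read-out: kinetic calcium fluorescence over 3 min.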

[13] = target: Progesterone receptor (Homo sapiens) (UniProt P06401); assay: qHTS assay to identify small molecule antagonists of the progesterone receptor (PR) signaling pathway (AID 1346795; active = well fitted inhibition curve with a large enough effect in the signal ratio in the repeat runs, not every such curve was filed as active; the % refers to the signal ratio)
Summary of the method: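 Antagonist mode: compounds tested against 1 nM (final) promegestone stimulation in HEK293T cells expressing PR-UAS-bla reporter, 16 hr at 37C, 5% CO2; beta-lactamase activity detected via B/G FRET substrate after 2 hr at room temperature.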

[14] = qHTS assay to identify small molecule antagonists of the progesterone receptor (PR) signaling pathway - cell viability counter screen (AID 1346798); also: series mostly up to about 92 µM; nearly all actives have a fitted effect of over 50% in size
Summary of the method: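 Counter screen for cytotoxicity: viability of PR-UAS-bla HEK293T cells was measured with CellTiter-Glo luminescence following 16 hr compound exposure in the presence of R5020.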

[15] = qHTS assay to identify small molecule agonists of the TGF-beta/Smad signaling pathway (AID 1346859; active = well fitted activation curve with a large enough effect in the signal ratio in the repeat runs, not every such curve was filed as active; the % refers to the signal ratio; also: series mostly up to about 77 µM)
Summary of the method: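 Reporter line: HEK 293T with stably integrated SBE-controlled beta-lactamase. Compound exposure lasts 5 hr at 37 C and 5% CO2; substrate loading follows for 2 hr at room temperature, with emission read at 460 and 530 nm.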

[16] = qHTS assay to identify small molecule agonists of the estrogen receptor beta (ER-beta) signaling pathway - cell viability counter screen (AID 1259380); also: nearly all actives have a fitted effect of over 30% in size; also: potency is read from the fitted curve at half-maximal effect
Summary of the method: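 ER-beta-UAS-bla HEK293T cells in medium with 2% charcoal-stripped FBS were preincubated 6 hr at 37C, dosed with compound in DMSO for 16 hr, then after the bla read, CellTiter-Glo was added for 30 min at room temperature; luminescence recorded.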

[17] = target: Estrogen receptor (Homo sapiens) (UniProt P03372); assay: qHTS assay to identify small molecule agonists of the estrogen receptor alpha (ER-alpha) signaling pathway in the presence of an antagonist (AID 1259383; calls by dose curve; also: top concentration of the series differs between compounds; nearly all actives have a fitted effect of over 15% in size)
Summary of the method: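 VM7Luc4E2 cells (endogenous full-length ER-alpha, 4×ERE-luciferase) were precultured 5 days in phenol red-free medium with 10% charcoal-stripped FBS, given 10.0nM ICI-182,780 (final), then treated with compounds at 15 concentrations for 22hr at 37C; luminescence read with ONE-Glo.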

[18] = target: Androgen receptor (Homo sapiens) (UniProt P10275); assay: qHTS assay to identify small molecule agonists of the androgen receptor (AR) signaling pathway in the presence of an antagonist (AID 1259381; calls by dose curve; also: nearly all actives have a fitted effect of over 15% in size)
Summary of the method: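 MDA-kb2 human breast carcinoma cells carrying an MMTV-luciferase reporter (AR- and GR-responsive) were treated with compounds at 15 concentrations plus 3.0uM final nilutamide for 16hr at 37C without CO2; luminescence was read after ONE-Glo addition.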

[19] = target: Estrogen receptor beta (Homo sapiens) (UniProt Q92731); assay: qHTS assay to identify small molecule agonists of the estrogen receptor beta (ER-beta) signaling pathway (AID 1259377; active = well fitted activation curve with a large enough effect in the signal ratio in the repeat runs, not every such curve was filed as active; the % refers to the signal ratio)
Summary of the method: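 Agonist mode cell assay in GripTite HEK293T cells expressing an ER-beta fusion that drives beta-lactamase from an Upstream Activator Sequence; 16 hr compound exposure at 37C, then 2 h LiveBLAzer B/G FRET substrate at room temperature, fluorescence read-out.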

[20] = target: Estrogen receptor beta (Homo sapiens) (UniProt Q92731); assay: qHTS assay to identify small molecule antagonists of the estrogen receptor beta (ER-beta) signaling pathway (AID 1259378; active = well fitted inhibition curve with a large enough effect in the signal ratio in the repeat runs, not every such curve was filed as active; the % refers to the signal ratio)
Summary of the method: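 ER-beta-UAS-bla HEK293T cells in 2% charcoal-stripped FBS medium treated with compound plus 1nM final 17-beta-estradiol for 16 hr at 37C. Beta-lactamase reporter read by FRET substrate fluorescence after 2 hours at room temperature.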

Measured: Potency

Chain of Androgen receptor (Homo sapiens) (P10275 whole entry, looked up): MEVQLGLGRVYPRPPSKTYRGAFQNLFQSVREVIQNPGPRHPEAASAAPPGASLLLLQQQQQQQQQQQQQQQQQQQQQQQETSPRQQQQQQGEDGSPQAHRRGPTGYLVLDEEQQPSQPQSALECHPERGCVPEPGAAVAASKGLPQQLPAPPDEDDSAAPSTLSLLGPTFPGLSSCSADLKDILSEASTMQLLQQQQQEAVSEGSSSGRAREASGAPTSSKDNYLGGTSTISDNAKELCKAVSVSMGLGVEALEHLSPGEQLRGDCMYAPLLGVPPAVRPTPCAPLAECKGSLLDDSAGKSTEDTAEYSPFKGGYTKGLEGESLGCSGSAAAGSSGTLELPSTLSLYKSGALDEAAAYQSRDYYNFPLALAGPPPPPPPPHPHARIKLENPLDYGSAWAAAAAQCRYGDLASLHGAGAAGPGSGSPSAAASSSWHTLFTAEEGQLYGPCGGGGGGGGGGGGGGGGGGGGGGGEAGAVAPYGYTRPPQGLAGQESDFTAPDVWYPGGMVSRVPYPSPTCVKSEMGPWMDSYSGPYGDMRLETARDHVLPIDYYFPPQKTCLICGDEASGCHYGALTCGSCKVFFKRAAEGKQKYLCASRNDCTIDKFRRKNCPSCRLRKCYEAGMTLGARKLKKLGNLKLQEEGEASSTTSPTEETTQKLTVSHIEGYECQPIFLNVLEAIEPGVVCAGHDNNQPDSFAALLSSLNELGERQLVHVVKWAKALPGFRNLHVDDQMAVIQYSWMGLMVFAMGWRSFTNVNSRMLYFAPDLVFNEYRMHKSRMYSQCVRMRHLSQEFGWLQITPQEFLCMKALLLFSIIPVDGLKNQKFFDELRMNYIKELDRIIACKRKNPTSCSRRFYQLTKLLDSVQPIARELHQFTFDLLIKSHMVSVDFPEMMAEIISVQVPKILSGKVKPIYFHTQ
Chain of Progesterone receptor (Homo sapiens) (P06401 whole entry, looked up): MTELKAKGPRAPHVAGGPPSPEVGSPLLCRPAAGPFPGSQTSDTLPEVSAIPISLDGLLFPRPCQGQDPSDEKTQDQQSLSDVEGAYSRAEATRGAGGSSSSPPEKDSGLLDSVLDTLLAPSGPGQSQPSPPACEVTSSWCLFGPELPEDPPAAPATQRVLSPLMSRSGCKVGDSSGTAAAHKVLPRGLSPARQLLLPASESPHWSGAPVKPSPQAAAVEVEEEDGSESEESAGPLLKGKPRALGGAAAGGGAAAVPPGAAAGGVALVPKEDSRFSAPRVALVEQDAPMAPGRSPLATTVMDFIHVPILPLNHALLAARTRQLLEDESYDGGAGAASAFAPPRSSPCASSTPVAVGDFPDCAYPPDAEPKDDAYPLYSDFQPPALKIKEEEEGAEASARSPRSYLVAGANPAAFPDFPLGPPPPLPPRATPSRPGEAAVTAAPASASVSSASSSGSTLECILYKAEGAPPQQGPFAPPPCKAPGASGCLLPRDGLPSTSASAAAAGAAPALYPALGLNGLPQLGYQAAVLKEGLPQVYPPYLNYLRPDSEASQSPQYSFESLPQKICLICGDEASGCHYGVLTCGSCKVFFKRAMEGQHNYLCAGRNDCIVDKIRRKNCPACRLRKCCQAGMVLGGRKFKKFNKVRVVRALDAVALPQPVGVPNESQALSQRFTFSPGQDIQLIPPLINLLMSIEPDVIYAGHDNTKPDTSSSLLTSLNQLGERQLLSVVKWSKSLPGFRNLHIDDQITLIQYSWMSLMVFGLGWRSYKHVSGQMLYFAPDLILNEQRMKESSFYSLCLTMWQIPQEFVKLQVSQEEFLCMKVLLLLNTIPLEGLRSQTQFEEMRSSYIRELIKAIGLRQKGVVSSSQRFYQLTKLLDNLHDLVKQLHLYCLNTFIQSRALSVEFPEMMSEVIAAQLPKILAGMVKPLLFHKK
Chain of Estrogen receptor (Homo sapiens) (P03372 whole entry, looked up): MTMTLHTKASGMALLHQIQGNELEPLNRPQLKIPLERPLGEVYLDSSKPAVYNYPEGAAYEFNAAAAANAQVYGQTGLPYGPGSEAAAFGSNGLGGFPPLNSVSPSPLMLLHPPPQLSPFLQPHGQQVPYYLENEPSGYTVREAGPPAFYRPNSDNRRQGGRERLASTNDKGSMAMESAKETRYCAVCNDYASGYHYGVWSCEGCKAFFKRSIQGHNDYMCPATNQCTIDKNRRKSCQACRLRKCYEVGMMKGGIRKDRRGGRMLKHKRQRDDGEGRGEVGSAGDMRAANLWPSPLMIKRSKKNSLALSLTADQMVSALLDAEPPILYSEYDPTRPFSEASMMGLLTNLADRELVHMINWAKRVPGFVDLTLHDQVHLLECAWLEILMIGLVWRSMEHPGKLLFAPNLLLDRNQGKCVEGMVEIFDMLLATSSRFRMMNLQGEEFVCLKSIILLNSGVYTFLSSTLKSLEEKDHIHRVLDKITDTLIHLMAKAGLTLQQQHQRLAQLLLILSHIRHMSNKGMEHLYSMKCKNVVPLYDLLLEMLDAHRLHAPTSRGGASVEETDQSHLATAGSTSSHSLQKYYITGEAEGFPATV
Chain of Thyrotropin-releasing hormone receptor (Homo sapiens) (P34981 whole entry, looked up): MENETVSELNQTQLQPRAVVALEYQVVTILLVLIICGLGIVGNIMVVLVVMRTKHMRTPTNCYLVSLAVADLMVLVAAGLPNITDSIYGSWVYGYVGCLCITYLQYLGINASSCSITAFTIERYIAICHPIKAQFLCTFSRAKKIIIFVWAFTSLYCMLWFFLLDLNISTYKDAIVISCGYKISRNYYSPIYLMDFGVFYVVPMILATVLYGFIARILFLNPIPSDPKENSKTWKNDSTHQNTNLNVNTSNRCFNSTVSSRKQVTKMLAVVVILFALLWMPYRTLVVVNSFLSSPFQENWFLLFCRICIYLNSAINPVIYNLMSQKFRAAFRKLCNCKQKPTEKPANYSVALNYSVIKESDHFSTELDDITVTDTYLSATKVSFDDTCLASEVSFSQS
Chain of Estrogen receptor beta (Homo sapiens) (Q92731 whole entry, looked up, the tested form may be a part): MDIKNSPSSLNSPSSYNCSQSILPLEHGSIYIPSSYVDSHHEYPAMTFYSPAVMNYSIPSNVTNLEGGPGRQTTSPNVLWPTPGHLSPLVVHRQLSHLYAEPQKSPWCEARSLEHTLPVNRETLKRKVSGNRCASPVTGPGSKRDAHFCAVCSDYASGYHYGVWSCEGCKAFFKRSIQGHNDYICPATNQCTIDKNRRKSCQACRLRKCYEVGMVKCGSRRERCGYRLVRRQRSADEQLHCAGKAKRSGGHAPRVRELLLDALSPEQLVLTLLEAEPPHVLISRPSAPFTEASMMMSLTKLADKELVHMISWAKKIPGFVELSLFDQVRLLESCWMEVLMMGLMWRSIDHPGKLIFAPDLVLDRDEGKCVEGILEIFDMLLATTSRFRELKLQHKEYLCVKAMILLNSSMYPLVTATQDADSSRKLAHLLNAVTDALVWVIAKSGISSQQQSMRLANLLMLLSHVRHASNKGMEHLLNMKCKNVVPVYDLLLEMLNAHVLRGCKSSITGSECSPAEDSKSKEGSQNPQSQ
Chain of Thyrotropin receptor (Homo sapiens) (P16473 whole entry, looked up): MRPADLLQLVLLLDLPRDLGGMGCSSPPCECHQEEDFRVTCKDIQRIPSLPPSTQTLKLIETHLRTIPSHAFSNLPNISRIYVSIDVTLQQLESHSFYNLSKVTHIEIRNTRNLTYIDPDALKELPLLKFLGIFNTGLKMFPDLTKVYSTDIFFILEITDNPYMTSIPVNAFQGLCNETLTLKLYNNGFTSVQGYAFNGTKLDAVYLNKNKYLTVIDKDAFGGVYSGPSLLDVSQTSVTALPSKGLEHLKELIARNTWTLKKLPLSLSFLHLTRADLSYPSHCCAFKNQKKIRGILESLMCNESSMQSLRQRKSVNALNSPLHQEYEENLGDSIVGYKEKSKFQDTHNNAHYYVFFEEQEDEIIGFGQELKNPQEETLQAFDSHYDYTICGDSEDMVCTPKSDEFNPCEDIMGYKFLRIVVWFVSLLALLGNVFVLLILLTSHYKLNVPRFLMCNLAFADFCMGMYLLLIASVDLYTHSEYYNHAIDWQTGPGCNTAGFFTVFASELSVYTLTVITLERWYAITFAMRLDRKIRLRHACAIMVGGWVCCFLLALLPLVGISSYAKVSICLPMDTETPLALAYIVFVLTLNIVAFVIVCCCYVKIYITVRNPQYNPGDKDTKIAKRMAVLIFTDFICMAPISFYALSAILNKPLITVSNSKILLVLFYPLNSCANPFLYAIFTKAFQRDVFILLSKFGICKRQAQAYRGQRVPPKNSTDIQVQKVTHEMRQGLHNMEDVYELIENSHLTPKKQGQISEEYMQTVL

CC1=CC(=O)CC(C)(C)C1
inactive: [1] | [2] | [4] | [5] | [6] | [7] | [9] | [10] | [11] | [12]
active: [8] 19.9 µM
14.1 µM (active) and inactive: [3]

Cc1ccc(C)c(S(=O)(=O)O)c1
not listed: [8] | [9] | [16] | [17] | [18] | [19] | [20]
inactive: all other assays above

NC(=O)c1ncn([C@@H]2O[C@H](CO)[C@@H](O)[C@H]2O)n1
inactive: [1] | [2] | [16] | [3] | [6] | [7] | [9] | [10] | [15] | [11] | [12]

Cc1ncc(CO)c(CO)c1O
not listed: [8] | [9] | [17] | [18] | [19] | [20]
inactive: all other assays above

CC(O)CNCC(C)O (stereo not given)
not listed: [9] | [11] | [12] | [13] | [18] | [19] | [20]
inactive: all other assays above

Cc1ccc(C(C)C)cc1
not listed: [19] | [20]
inactive: all other assays above

O=c1n(CCCN2CCN(c3cccc(Cl)c3)CC2)nc2ccccn12
not listed: [11] | [12] | [16] | [17] | [18] | [19] | [20]
inactive: all other assays above

CC(=O)c1nccs1
not listed: [13] | [16] | [18] | [19] | [20]
inactive: all other assays above

CC1(C)C(=O)N(Cl)C(=O)N1Cl
not listed: [16] | [18] | [19] | [20]
inactive: all other assays above

CCCCC(CC)COC(=O)c1ccc(C(=O)OCC(CC)CCCC)cc1 (stereo not given)
not listed: [4] | [5] | [9] | [13] | [17] | [19] | [20]
inactive: all other assays above

Brc1ccc(Oc2ccc(Br)cc2)cc1
not listed: [5] | [9] | [17] | [18] | [19] | [20]
inactive: all other assays above

CC1(C)[C@@H](O[C@H]2O[C@H](C(=O)O)[C@@H](O)[C@H](O)[C@H]2O[C@@H]2O[C@H](C(=O)O)[C@@H](O)[C@H](O)[C@H]2O)CC[C@]2(C)[C@H]3C(=O)C=C4[C@@H]5C[C@@](C)(C(=O)O)CC[C@]5(C)CC[C@@]4(C)[C@]3(C)CC[C@@H]12
not listed: [11] | [12] | [13] | [17] | [18] | [19] | [20]
inactive: all other assays above

COc1ccc2cc3[n+](cc2c1OC)CCc1cc2c(cc1-3)OCO2
active: [2] 4.89 µM and 8.41 µM | [16] 48.9 µM | [6] 27.5 µM and 26.6 µM
not listed: [4] | [5] | [8] | [18] | [19] | [20]
inactive: all other assays above

Cc1ccc(Cl)cc1
not listed: [18] | [19] | [20]
inactive: all other assays above

O=C(O)C1=NN(c2ccc(S(=O)(=O)O)cc2)C(=O)C1
not listed: [15] | [18] | [19] | [20]
inactive: all other assays above

O=C(NCC1CCCCN1)c1cc(OCC(F)(F)F)ccc1OCC(F)(F)F (stereo not given)
19 µM (active) and inactive: [1]
not listed: [17] | [18] | [19] | [20]
inactive: all other assays above

CO[Si](CCCNCCN)(OC)OC
31.4 µM (active) and inactive: [10]
not listed: [1] | [9] | [13] | [15] | [17]
inactive: all other assays above

CCCOCC(C)O (stereo not given)
not listed: [9] | [17] | [19] | [20]
inactive: all other assays above

COc1ccccc1[N+](=O)[O-]
not listed: [4] | [5] | [9] | [17] | [18] | [19] | [20]
inactive: all other assays above

COC(=O)CCCCC(=O)OC
not listed: [4] | [5] | [15] | [16] | [18] | [19] | [20]
inactive: all other assays above
